The values below come from PMC7862700, “An all-to-all approach to the identification of sequence-specific readers for epigenetic DNA modifications on cytosine”.

Assay in all cases: DAPPL (digital affinity profiling via proximity ligation, sequencing); 10 mM Tris-HCl pH 7.5, 50 mM NaCl, 1 mM DTT, 4% glycerol, room temperature, 30 min; GST-TFs on glutathione beads, 16-mer random dsDNA library, 0.1% formaldehyde crosslink after washing; high values mean tight binding
The target in assay [1] is T1, FEV (Homo sapiens, UniProt Q99581 1-238).
T1 sequence: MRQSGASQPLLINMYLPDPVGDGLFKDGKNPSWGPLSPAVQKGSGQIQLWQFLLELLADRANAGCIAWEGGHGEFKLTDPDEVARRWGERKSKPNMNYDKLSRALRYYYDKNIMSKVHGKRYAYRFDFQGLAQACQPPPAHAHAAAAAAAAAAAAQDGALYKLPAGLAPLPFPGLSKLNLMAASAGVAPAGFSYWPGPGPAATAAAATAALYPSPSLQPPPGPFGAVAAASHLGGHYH
To be noted: protein: recombinant; tags: N-terminal GST; dsDNA, one strand shown. The procedure, abridged: (§1)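 After expression in yeast as GST fusions, human transcription factors were bound to glutathione beads, DNA-barcoded and mixed with a tag-only sample. The pools were incubated with 200 nmole of a 16-mer random double-stranded DNA library in Tris/NaCl/DTT/glycerol buffer (30 min, room temperature), washed and crosslinked with 0.1% formaldehyde. Proximity ligation with BsaI/T4 ligase ran for 1 h at 37 °C, before PCR amplification and sequencing on an Illumina NextSeq500. Binding signal is a hexamer's read frequency for a factor divided by its frequency for the tag-only sample.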

Assay [2] has as its target ETV5 (Homo sapiens, UniProt P41161 1-510). The following applies: protein: recombinant; tags: N-terminal GST; dsDNA, one strand shown. In a few lines:
as §1

Assay [3] has as its target HSF1 (Homo sapiens, UniProt Q00613 1-529). The following applies: protein: recombinant; tags: N-terminal GST; chain copies: 3; dsDNA, one strand shown. The procedure, abridged:
as §1

For assay [4], the target named is T2, SPIC (Homo sapiens, UniProt Q8N5J4 1-248).
T2 sequence: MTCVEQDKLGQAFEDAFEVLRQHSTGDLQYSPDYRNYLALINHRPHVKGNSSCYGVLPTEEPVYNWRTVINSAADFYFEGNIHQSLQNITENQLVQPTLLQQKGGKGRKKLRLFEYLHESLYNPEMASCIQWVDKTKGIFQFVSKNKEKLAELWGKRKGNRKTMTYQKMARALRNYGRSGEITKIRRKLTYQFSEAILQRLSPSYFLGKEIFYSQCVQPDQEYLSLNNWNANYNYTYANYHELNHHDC
The following applies: protein: recombinant; tags: N-terminal GST; dsDNA, one strand shown. In a few lines:
as §1

The target in assay [5] is ELF4 (Homo sapiens, UniProt Q99607 1-663). The following applies: protein: recombinant; tags: N-terminal GST; dsDNA, one strand shown. In a few lines:
as §1

Assay [6] has as its target T3, ELK4 (Homo sapiens, UniProt P28324-2 1-405).
T3 sequence: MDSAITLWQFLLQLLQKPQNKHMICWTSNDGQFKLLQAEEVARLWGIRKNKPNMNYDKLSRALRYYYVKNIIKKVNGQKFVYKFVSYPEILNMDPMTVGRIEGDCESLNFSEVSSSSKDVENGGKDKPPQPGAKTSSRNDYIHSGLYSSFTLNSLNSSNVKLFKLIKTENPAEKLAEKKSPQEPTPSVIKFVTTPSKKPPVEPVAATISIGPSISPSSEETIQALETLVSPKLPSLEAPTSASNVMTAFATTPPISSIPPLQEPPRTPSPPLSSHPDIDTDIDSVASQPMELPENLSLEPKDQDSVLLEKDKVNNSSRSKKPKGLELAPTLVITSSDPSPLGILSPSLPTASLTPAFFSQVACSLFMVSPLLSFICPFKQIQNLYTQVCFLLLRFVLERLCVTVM
The following applies: protein: recombinant; tags: N-terminal GST; dsDNA, one strand shown. The procedure, abridged:
as §1

Assay [7] addresses T4, ETV2 (Homo sapiens, UniProt O00321 1-342).
T4 sequence: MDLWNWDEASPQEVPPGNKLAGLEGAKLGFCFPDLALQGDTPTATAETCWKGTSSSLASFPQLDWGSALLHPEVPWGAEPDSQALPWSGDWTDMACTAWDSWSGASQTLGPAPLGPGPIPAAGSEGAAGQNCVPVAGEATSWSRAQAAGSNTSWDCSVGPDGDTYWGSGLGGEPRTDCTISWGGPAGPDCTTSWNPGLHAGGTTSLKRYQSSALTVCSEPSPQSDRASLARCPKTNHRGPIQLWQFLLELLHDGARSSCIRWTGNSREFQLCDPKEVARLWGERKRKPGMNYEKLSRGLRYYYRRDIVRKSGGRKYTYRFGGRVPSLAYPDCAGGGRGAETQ
To be noted: protein: recombinant; tags: N-terminal GST; dsDNA, one strand shown. The procedure, abridged:
as §1

The target in assay [8] is T5, ELF3 (Homo sapiens, UniProt P78545 1-371).
T5 sequence: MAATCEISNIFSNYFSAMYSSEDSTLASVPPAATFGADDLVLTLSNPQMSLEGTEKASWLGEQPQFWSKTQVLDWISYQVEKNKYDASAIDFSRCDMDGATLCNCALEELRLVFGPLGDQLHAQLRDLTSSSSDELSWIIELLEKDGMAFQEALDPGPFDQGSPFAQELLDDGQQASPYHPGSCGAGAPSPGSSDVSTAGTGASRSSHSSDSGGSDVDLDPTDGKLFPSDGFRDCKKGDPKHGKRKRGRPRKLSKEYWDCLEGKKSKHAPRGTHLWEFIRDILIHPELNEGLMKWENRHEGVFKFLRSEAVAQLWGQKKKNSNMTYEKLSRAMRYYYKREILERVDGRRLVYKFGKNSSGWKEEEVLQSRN
To be noted: protein: recombinant; tags: N-terminal GST; dsDNA, one strand shown. The procedure, abridged: as §1

The target of assay [9] is CRX (Homo sapiens, UniProt O43186 1-299). To be noted: protein: recombinant; tags: N-terminal GST; dsDNA, one strand shown. In a few lines: as §1
CRX, sequence (O43186 whole entry): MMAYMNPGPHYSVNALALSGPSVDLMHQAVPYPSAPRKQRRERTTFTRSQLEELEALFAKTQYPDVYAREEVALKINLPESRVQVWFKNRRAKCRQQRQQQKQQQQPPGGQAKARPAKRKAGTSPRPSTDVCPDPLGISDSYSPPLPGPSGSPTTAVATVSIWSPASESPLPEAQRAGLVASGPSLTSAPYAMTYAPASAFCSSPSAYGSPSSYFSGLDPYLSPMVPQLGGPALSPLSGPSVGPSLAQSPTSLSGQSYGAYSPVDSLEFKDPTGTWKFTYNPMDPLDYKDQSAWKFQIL
In assay [10] the target is ETV1 (Homo sapiens, UniProt P50549 1-477). To be noted: protein: recombinant; tags: N-terminal GST; dsDNA, one strand shown. The procedure, abridged:
as §1

In assay [11] the target is T6, ERF (Homo sapiens, UniProt P50548 1-548).
T6 sequence: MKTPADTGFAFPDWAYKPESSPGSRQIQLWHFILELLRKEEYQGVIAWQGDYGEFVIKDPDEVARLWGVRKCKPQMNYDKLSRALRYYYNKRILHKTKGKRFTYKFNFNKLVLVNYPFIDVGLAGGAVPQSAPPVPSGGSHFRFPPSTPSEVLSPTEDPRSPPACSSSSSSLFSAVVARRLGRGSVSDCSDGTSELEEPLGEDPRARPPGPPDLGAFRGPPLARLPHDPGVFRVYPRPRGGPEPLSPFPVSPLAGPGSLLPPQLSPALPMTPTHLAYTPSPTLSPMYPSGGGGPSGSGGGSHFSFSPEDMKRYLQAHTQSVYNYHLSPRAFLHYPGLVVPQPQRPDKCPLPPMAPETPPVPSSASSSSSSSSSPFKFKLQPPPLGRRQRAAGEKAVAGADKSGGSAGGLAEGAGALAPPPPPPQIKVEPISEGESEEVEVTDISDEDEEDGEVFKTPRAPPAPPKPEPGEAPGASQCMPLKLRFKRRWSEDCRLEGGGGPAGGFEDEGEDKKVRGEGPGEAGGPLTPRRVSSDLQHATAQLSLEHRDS
The following applies: protein: recombinant; tags: N-terminal GST; dsDNA, one strand shown. In a few lines:
as §1

Assay [12] has as its target T7, ETV3L (Homo sapiens, UniProt Q6ZN32 1-361).
T7 sequence: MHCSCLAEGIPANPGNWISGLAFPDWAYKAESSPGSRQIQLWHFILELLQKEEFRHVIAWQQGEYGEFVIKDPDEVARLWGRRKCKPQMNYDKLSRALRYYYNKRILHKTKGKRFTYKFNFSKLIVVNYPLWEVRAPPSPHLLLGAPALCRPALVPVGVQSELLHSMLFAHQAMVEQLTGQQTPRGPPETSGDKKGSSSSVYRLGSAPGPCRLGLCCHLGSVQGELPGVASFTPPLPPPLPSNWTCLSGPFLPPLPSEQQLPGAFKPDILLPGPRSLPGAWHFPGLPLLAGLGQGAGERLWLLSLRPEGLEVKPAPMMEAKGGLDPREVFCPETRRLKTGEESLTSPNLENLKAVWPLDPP
To be noted: protein: recombinant; tags: N-terminal GST; dsDNA, one strand shown. The procedure, abridged:
as §1

For assay [13], the target named is T8, ETS2 (Homo sapiens, UniProt P15036 1-469).
T8 sequence: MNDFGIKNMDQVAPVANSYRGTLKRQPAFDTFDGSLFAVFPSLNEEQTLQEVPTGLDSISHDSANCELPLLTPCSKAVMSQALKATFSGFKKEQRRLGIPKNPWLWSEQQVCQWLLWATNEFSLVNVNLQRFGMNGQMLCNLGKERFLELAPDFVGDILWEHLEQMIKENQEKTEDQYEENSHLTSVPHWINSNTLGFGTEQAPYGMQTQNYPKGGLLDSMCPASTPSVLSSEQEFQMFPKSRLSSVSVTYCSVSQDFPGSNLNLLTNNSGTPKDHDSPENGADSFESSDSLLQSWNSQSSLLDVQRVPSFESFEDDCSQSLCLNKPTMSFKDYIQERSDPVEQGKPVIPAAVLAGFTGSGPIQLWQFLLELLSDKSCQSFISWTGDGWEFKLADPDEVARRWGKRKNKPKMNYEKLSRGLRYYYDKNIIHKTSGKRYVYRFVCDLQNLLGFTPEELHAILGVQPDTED
To be noted: protein: recombinant; tags: N-terminal GST; dsDNA, one strand shown. The procedure, abridged:
as §1

Assay [14] has as its target T9, SPDEF (Homo sapiens, UniProt O95238 1-335).
T9 sequence: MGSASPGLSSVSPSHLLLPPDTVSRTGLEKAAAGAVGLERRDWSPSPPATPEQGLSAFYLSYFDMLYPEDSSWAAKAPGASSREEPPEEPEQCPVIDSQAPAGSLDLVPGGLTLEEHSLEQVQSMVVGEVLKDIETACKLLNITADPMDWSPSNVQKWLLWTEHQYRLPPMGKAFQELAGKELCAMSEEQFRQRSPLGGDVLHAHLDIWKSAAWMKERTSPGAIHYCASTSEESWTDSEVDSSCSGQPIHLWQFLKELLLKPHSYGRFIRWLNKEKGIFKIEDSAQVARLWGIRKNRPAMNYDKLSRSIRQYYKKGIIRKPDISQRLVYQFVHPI
To be noted: protein: recombinant; tags: N-terminal GST; dsDNA, one strand shown. In a few lines:
as §1

For assay [15], the target named is T10, ETV7 (Homo sapiens, UniProt Q9Y603 1-341).
T10 sequence: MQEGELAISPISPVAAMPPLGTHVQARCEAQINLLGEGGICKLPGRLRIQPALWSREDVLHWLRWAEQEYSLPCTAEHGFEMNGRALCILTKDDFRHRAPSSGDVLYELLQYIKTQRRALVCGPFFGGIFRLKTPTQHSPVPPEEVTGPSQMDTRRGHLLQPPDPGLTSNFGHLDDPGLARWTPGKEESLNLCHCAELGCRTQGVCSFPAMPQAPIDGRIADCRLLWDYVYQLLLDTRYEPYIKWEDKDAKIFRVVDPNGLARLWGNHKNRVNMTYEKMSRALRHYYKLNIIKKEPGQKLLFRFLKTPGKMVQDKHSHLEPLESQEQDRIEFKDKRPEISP
To be noted: protein: recombinant; tags: N-terminal GST; dsDNA, one strand shown. In a few lines:
as §1

The target in assay [16] is T11, ELF5 (Homo sapiens, UniProt Q9UKW6-2 1-255).
T11 sequence: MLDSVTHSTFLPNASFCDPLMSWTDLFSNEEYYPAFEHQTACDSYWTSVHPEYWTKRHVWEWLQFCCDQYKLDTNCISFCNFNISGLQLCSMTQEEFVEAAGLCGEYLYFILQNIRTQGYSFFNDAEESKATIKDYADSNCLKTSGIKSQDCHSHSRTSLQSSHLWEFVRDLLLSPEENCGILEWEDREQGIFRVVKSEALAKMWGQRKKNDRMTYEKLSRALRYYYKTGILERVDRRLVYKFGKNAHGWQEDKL
To be noted: protein: recombinant; tags: N-terminal GST; dsDNA, one strand shown. The procedure, abridged: as §1

The target in assay [17] is T12, ETV3 (Homo sapiens, UniProt P41162-2 1-143).
T12 sequence: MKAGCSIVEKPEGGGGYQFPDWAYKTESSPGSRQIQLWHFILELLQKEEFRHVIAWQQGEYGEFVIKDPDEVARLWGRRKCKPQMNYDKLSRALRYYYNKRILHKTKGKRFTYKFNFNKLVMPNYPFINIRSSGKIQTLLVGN
The following applies: protein: recombinant; tags: N-terminal GST; dsDNA, one strand shown. In a few lines:
as §1

Assay [18] deals with ETV6 (Homo sapiens, UniProt P41212 1-452). To be noted: protein: recombinant; tags: N-terminal GST; dsDNA, one strand shown. The procedure, abridged: as §1
ETV6, sequence (P41212 whole entry): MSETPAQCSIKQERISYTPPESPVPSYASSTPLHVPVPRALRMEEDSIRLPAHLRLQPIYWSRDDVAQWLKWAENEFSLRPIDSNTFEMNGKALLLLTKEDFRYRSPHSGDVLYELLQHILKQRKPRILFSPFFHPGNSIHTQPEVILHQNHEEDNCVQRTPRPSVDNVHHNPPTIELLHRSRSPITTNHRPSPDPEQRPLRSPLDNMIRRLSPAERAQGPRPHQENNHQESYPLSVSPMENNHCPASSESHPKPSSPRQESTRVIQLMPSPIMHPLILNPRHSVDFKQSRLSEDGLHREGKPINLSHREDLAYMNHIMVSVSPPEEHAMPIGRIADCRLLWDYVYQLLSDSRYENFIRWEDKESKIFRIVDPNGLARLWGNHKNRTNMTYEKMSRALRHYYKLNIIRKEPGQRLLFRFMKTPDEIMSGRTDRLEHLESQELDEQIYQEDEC

ETV5, sequence (P41161 whole entry): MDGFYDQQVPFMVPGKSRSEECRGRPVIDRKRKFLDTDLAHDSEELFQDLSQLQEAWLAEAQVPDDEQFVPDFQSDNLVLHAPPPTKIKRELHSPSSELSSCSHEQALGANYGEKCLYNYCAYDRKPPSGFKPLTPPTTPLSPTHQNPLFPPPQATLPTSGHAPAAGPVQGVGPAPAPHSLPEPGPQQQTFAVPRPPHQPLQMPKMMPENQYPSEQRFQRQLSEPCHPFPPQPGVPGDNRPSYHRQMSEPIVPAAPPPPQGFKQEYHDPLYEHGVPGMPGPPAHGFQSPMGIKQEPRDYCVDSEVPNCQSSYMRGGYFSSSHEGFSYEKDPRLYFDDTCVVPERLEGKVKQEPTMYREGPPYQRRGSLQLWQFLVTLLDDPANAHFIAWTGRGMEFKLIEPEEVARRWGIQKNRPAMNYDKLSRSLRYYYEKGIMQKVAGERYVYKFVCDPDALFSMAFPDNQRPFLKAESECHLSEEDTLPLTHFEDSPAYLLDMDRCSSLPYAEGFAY
HSF1, sequence (Q00613 whole entry): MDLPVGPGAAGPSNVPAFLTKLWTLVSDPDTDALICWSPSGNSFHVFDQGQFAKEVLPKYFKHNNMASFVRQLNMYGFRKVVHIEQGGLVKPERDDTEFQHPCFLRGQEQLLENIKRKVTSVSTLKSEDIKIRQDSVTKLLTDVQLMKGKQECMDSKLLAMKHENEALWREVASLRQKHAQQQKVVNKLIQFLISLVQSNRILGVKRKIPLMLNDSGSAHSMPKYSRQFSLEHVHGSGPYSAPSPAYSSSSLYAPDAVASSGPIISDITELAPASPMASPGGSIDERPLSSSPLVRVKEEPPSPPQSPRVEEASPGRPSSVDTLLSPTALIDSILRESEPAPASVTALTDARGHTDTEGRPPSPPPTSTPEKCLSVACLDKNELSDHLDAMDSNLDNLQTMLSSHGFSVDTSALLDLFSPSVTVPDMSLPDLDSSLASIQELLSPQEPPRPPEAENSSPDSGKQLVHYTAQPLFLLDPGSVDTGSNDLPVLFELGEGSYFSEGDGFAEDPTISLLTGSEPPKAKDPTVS
ELF4, sequence (Q99607 whole entry): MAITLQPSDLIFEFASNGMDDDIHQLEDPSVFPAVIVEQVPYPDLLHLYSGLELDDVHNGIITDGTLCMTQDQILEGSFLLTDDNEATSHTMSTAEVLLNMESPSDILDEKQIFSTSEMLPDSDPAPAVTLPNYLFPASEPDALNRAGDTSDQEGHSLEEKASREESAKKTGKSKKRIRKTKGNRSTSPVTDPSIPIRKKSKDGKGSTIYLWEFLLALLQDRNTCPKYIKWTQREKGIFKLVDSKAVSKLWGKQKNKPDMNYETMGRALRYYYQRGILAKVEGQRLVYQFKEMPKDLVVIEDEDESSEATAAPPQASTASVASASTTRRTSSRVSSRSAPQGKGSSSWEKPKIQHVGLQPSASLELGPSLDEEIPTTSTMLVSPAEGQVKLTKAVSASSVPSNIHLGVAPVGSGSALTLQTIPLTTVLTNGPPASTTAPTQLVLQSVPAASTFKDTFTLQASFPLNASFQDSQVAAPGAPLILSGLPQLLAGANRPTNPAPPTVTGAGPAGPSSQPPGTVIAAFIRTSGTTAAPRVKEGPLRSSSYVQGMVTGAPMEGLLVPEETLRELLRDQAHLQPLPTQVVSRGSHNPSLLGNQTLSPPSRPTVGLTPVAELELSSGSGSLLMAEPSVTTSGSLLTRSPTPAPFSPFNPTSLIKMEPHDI
ETV1, sequence (P50549 whole entry): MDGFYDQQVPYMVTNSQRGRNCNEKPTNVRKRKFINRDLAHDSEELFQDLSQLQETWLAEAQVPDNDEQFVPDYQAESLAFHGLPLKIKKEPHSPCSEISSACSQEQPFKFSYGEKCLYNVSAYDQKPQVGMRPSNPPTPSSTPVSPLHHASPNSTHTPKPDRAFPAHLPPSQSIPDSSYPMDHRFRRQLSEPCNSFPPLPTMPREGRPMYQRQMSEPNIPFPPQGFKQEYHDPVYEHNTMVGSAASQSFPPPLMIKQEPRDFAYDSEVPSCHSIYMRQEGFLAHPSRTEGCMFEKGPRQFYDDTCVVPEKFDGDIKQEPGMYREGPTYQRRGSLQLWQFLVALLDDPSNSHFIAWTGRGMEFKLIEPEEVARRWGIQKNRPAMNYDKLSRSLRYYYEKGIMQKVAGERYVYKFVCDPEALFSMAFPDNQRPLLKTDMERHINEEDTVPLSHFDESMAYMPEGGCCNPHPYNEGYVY

Regarding TTCCGA, the binding signal was 1.81 fold enrichment (6-mer frequency, TF over GST control) in assay [1]; 1.57 fold enrichment (6-mer frequency, TF over GST control) in assay [2]; 1.35 fold enrichment (6-mer frequency, TF over GST control) in [3]; 1.61 fold enrichment (6-mer frequency, TF over GST control) in [4]; 1.44 fold enrichment (6-mer frequency, TF over GST control) in assay [5]; 1.46 fold enrichment (6-mer frequency, TF over GST control) in [6]. The binding signal in assay [7] was 1.7 fold enrichment (6-mer frequency, TF over GST control); in assay [8] it was 1.5 fold enrichment (6-mer frequency, TF over GST control); in assay [9], 1.19 fold enrichment (6-mer frequency, TF over GST control); in assay [10], 1.63 fold enrichment (6-mer frequency, TF over GST control); in assay [11] it was 1.5 fold enrichment (6-mer frequency, TF over GST control); in assay [12], 1.48 fold enrichment (6-mer frequency, TF over GST control). The binding signal in assay [13] was 1.67 fold enrichment (6-mer frequency, TF over GST control); in assay [14], 1.47 fold enrichment (6-mer frequency, TF over GST control); in assay [15], 1.64 fold enrichment (6-mer frequency, TF over GST control); in [16], 1.78 fold enrichment (6-mer frequency, TF over GST control); in assay [17], 1.68 fold enrichment (6-mer frequency, TF over GST control); in [18], 1.85 fold enrichment (6-mer frequency, TF over GST control).
